Assay results as given in PubChem BioAssay.
A number with no mark means an inactive call. The source made the active and inactive calls. Cut-off read from the data, not from the text of the source, unless noted: active = inhibition above about 28%; inactive = the rest.

How the values were obtained:
[1] = StAR promoter reporter inhibitors, counter-screen for LRH-1 inverse agonist project, cell-based, luminescence, high throughput (AID 651611); conditions: StAR promoter luciferase reporter counterscreen, at 3.6 µM, active compounds read high
[2] = target: Nuclear receptor subfamily 5 group A member 2 (Homo sapiens) (UniProt O00482); assay: LRH-1 (NR5A2) inverse agonists, retest, confirmation, cell-based, luminescence (AID 651613; in the data active = inhibition above about 42%;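 note: HEK293T cells co-transfected with LRH-1 and StAR promoter luciferase reporter; 0% = vehicle wells and 100% = parental cells lacking receptor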); conditions: cell-based LRH-1 luciferase reporter, inverse agonism; at 3.6 µM; active compounds read high
[3] = target: Steroidogenic factor 1 (Homo sapiens) (UniProt Q13285); assay: SF1 (NR5A1) inverse agonists, counter-screen for LRH-1 inverse agonist project, cell-based, luminescence, high throughput (AID 651614; in the data active = inhibition above about 44%;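 note: cells cotransfected with StAR promoter reporter and SF1 expression vector; 0% = vehicle on cells with receptor and 100% = vehicle on cells lacking receptor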); conditions: cell-based SF1 luciferase reporter, at 3.6 µM, active compounds read high
[4] = VP16 transactivation reporter inhibitors, counter-screen for LRH-1 inverse agonist project, cell-based, luminescence, high throughput (AID 651615; in the data active = inhibition above about 33%); conditions: Gal4-VP16 luciferase reporter cells, at 3.6 µM, active compounds read high

Nuclear receptor subfamily 5 group A member 2 (Homo sapiens), sequence (O00482 whole entry, looked up): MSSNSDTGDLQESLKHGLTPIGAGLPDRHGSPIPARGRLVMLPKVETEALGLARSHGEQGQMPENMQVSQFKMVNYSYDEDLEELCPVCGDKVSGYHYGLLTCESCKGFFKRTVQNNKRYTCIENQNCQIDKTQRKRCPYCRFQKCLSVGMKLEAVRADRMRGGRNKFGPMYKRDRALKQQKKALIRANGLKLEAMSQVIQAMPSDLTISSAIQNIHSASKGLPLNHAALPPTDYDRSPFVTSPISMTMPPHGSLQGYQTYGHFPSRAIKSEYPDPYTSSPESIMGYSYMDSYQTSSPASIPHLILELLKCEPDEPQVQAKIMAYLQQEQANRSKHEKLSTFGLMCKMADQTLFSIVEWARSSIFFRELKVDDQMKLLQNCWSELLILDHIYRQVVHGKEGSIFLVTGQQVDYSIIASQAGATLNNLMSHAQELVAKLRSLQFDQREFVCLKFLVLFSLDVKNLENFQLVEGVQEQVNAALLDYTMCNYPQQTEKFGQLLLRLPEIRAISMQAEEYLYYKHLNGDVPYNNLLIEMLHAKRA
Steroidogenic factor 1 (Homo sapiens), sequence (Q13285 whole entry, looked up, the tested form may be a part): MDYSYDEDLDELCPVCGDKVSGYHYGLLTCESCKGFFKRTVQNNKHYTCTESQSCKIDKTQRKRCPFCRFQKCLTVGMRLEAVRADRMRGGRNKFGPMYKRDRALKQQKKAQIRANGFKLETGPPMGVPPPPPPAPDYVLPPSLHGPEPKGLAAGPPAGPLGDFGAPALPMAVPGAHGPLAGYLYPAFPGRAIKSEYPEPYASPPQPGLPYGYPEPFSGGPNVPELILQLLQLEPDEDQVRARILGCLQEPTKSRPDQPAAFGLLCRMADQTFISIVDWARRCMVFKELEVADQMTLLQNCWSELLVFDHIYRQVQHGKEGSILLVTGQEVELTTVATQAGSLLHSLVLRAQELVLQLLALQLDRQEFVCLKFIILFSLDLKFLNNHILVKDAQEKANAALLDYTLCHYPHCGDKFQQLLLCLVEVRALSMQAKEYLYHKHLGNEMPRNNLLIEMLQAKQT

| SMILES | inhibition [1] | inhibition [2] | inhibition [3] | inhibition [4] |
| --- | --- | --- | --- | --- |
| Cc1c(C)c2ccc(OCC(=O)N3CC[C@@]4(O)CCCC[C@H]4C3)cc2oc1=O | 14.5% | 39% | 25.6% | -3.1% |
| CC(C)C(=O)N1CCN(c2ccccc2NC(=O)c2ccc([N+](=O)[O-])o2)CC1 | 10.9% | 59.1% (active) | 42.2% | 25% |
| Cc1ccc(Cl)cc1NC(=O)COC(=O)CC(C)(C)C | 28.3% (active) | 62.4% (active) | 60.2% (active) | -10.5% |
| O=C(CN1C(=O)CCC1=O)Nc1ccc(Br)cc1 | 15.1% | 60.2% (active) | 52.2% (active) | -3.7% |
| CCOC(=O)c1c(C)[nH]c(C(=O)COC(=O)/C=C/c2ccc3c(c2)OCO3)c1C | 13% | 36.5% | 43.6% (active) | 7.82% |
| Cc1ccc(-c2cc(NC=O)c3ncc(-c4cnn(C)c4)n3c2)cc1 | 50.1% (active) | 52% (active) | 64.3% (active) | -13.8% |
| CCOc1ccc(CCNC(=O)COC(=O)c2nc(Cl)ccc2Cl)cc1OCC | -2.83% | 39.2% | 28.2% | -0.88% |
| COc1ccc(CCNC(=O)CSc2nn3c(=O)c(C)nnc3s2)cc1OC | 8.26% | 57.5% (active) | 47.2% (active) | -10.1% |
| COc1ccc(NC(=O)Cn2c(C)cc(=O)c3ccccc32)cc1 | 0.15% | 64.9% (active) | 53.2% (active) | 35.1% (active) |
| Nc1nc(-c2ccccc2)[nH]c(=O)c1N=O | 18.9% | 54% (active) | 49.4% (active) | -10.9% |
| Cc1csc(NC(=O)CSc2nc3[nH]c(=O)cc(O)c3s2)n1 | 15.2% | 60.5% (active) | 68.1% (active) | -21.4% |
| COc1ccc(Nc2nc(NCCN3CCOCC3)nc(Nc3ccc(OC)cc3)n2)cc1 | -1.42% | 42.9% (active) | 38.6% | 0.52% |
| CCOc1ccc(NC(=O)CSc2nc(O)c(C)c(=O)n2-c2ccc(F)cc2)cc1 | 5.33% | 60.6% (active) | 50.6% (active) | -14.2% |
| COc1cccc(C2c3cc4c(cc3OC(N3CCCC3)C2C)OCO4)c1O (stereo not drawn) | 55% (active) | 64% (active) | 73.2% (active) | 21.9% |
| COc1ccc(C(=O)Nc2cnccn2)cc1[N+](=O)[O-] | -2.94% | 35.3% | 26.4% | 4.88% |
| CCCCCOc1ccc(Br)cc1CSC(=N)N | 41.5% (active) | 99.7% (active) | 66.2% (active) | 84% (active) |
| CS(=O)(=O)N1CCN(c2ccc(NC(=O)CSc3nnc(-c4ccco4)o3)cc2)CC1 | 4.74% | 54% (active) | 54.1% (active) | -2.76% |
